Assay results published in PubChem BioAssay (Tox21).
“And” between values parts separate entries of the source, which are not always exact repeats. Equal values may be shown once. Inconclusive results are not listed. Entries that show only a call come without a potency. More than one record can exist for a structure, and the calls need not agree. The source made the active and inactive calls. Unless noted, the call rests on the fitted dose curve; in most records, active means well fitted curve in the direction sought with a large enough effect in the repeat runs; inconclusive means weak or mixed curves; inactive means no such curve, though single readings can be large; an effect the other way counts as inactive or inconclusive.

Key:
[1] = qHTS assay to identify small molecule agonists of the hypoxia (HIF-1) signaling pathway (AID 1224846; active means well fitted activation curve with a large enough effect in the signal ratio in the repeat runs, not every such curve was filed as active; the % refers to the signal ratio)
How it was run: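 Beta-lactamase FRET read-out (CCF4-AM substrate) from ME-180 cells carrying an HRE-driven bla reporter, after 17 hrs compound exposure at 37C/5% CO2. Cells were seeded at 2,000 per well in 0.5% dialyzed FBS medium and preincubated 5 hrs.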

[2] = qHTS assay to identify small molecule agonists of H2AX - cell viability counter screen (AID 1224847; calls by dose curve; further: nearly all actives have a fitted effect of over 30% in size; further: potency means the concentration at half of the fitted maximal effect)
How it was run: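 CHO-K1 wt, 1000 cells/well, o/n 37C; cpds 15 conc, 3 h 37C, 0.76% DMSO; CellTiter-Glo, 30 min RT, luminescence.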

[3] = qHTS RealTime-Glo MT Cell Viability Assay in HepG2 cells - 24 hour (AID 1224867); further: nearly all actives have a fitted effect of over 50% in size; further: potency means the concentration at half of the fitted maximal effect
How it was run: (§1)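 HepG2 suspension premixed with RealTime-Glo reagents is plated at 600 cells per well and left 5 h at 37 C/5% CO2. Compounds in DMSO then go in, and bioluminescence reflecting viable cell number is recorded over 40 h.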

[4] = qHTS RealTime-Glo MT Cell Viability Assay in HEK293 cells - 32 hour (AID 1224868); further: nearly all actives have a fitted effect of over 50% in size; further: potency means the concentration at half of the fitted maximal effect
How it was run: (§2)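 Reads taken at 0, 8, 16, 24, 32 and 40 h from the same wells. HEK293 cells (600/well) carried RealTime-Glo reagents from seeding, with compound added after a 5 h settle at 37 C.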

[5] = A CellTox Green Cytotoxicity Assay to monitor cytotoxicity in HEK293 cells - 0 hour (AID 1224869); further: nearly all actives have a fitted effect of over 50% in size; further: potency means the concentration at half of the fitted maximal effect
How it was run: (§3)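 Read-out: fluorescence of a cell-impermeant cyanine dye staining DNA of dead cells, proportional to cytotoxicity. HEK293, 600 cells/well with reagent, compound (23 nL DMSO) added after 5 h; reads at 0, 8, 16, 24, 32, 40 h.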

[6] = qHTS RealTime-Glo MT Cell Viability Assay in HepG2 cells - 40 hour (AID 1224870); further: nearly all actives have a fitted effect of over 50% in size; further: potency means the concentration at half of the fitted maximal effect
How it was run: (§4)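 HepG2 cells (600/well) mixed with RealTime-Glo MT reagent, settled 5 h at 37 C/5% CO2 before compound addition. Nonlytic NanoLuc luminescence from viable-cell prosubstrate reduction read repeatedly during 40 h treatment at 37 C.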

[7] = A CellTox Green Cytotoxicity Assay to monitor cytotoxicity in HEK293 cells - 40 hour (AID 1224871); further: nearly all actives have a fitted effect of over 45% in size; further: potency means the concentration at half of the fitted maximal effect
How it was run: as §3

[8] = qHTS RealTime-Glo MT Cell Viability Assay in HEK293 cells - 16 hour (AID 1224872); further: nearly all actives have a fitted effect of over 50% in size; further: potency means the concentration at half of the fitted maximal effect
How it was run: as §2

[9] = qHTS RealTime-Glo MT Cell Viability Assay in HepG2 cells - 8 hour (AID 1224873); further: nearly all actives have a fitted effect of over 55% in size
How it was run: as §4

[10] = qHTS RealTime-Glo MT Cell Viability Assay in HEK293 cells - 40 hour (AID 1224874); conditions: RealTime-Glo luminescence; max response: stronger effect = lower value; further: nearly all actives have a fitted effect of over 50% in size; further: potency means the concentration at half of the fitted maximal effect
How it was run: (§5)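 Luminescence readout at each listed time point; HEK293, 600 cells/well, RealTime-Glo MT reagent added with cells; compounds pinned (23 nL in DMSO) after 5 h at 37 C; continuous culture at 37 C.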

[11] = A CellTox Green Cytotoxicity Assay to monitor cytotoxicity in HepG2 cells - 16 hour (AID 1224876); further: nearly all actives have a fitted effect of over 45% in size; further: potency means the concentration at half of the fitted maximal effect
How it was run: (§6)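 HepG2, 600 cells/well premixed w/ CellTox Green; 5 h settle, 37 C/5% CO2; pintool cpd add (DMSO); 37 C, 40 h; fluorescence read at 0, 8, 16, 24, 32, 40 h.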

[12] = qHTS RealTime-Glo MT Cell Viability Assay in HepG2 cells - 32 hour (AID 1224877); further: nearly all actives have a fitted effect of over 55% in size; further: potency means the concentration at half of the fitted maximal effect
How it was run: as §1

[13] = A CellTox Green Cytotoxicity Assay to monitor cytotoxicity in HepG2 cells - 24 hour (AID 1224878); further: nearly all actives have a fitted effect of over 45% in size; further: potency means the concentration at half of the fitted maximal effect
How it was run: as §6

[14] = A CellTox Green Cytotoxicity Assay to monitor cytotoxicity in HepG2 cells - 40 hour (AID 1224879); further: nearly all actives have a fitted effect of over 40% in size; further: potency means the concentration at half of the fitted maximal effect
How it was run: as §6

[15] = qHTS RealTime-Glo MT Cell Viability Assay in HEK293 cells - 0 hour (AID 1224880); further: top concentration of the series differs between compounds; nearly all actives have a fitted effect of over 45% in size
How it was run: as §5

[16] = A CellTox Green Cytotoxicity Assay to monitor cytotoxicity in HEK293 cells - 24 hour (AID 1224875); further: nearly all actives have a fitted effect of over 45% in size
How it was run: as §3

[17] = A CellTox Green Cytotoxicity Assay to monitor cytotoxicity in HEK293 cells - 32 hour (AID 1224881); further: nearly all actives have a fitted effect of over 40% in size
How it was run: as §3

[18] = qHTS assay to identify small molecule agonists of the estrogen related receptor (ERR) signaling pathway from Tox21 library (AID 1224849; calls by dose curve; further: nearly all actives have a fitted effect of over 15% in size); conditions: ERR reporter cell line, ONE-Glo luciferase, 18 h; at 92.4 µM (top of the series)
How it was run: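 Luminescence readout (ONE-Glo, 30 min RT) after 18 h compound exposure at 37 C of NTP-supplied ERR reporter cells; cells were plated 6 h before compound addition by pin tool.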

Row | SMILES | outcome [1] | Potency [2] | Potency [3] | Potency [4] | Potency [5] | Potency [6] | Potency [7] | Potency [8] | Potency [9] | Potency [10] | max response [10] | Potency [11] | Potency [12] | Potency [13] | Potency [14] | Potency [15] | Potency [16] | Potency [17] | activity change, positive = activation [18]
1 | CCOP(=O)(O)OCC (tested in a mixture with another compound) | inactive | inactive and 28.2 µM (active) | inactive and 48.6 µM (active) | inactive and 4.33 µM (active) | inactive | inactive and 43.3 µM (active) | inactive and 24.3 µM (active) | inactive and 24.3 µM (active) | inactive | 2.43 µM (active) | 4.04% (inactive) | inactive and 43.3 µM (active) | inactive and 48.6 µM (active) | inactive and 43.3 µM (active) | inactive and 34.4 µM (active) | inactive |  |  | 
2 | ClCc1ccccn1 | inactive | inactive | inactive | inactive | inactive |  | inactive | inactive | inactive |  | 0.166% (inactive) and 14.2% (inactive) | inactive |  | inactive | inactive | inactive | inactive | inactive | 
3 | CC[n+]1c(-c2ccccc2)c2cc(N)ccc2c2ccc(N)cc21 |  | inactive |  |  | inactive | inactive | inactive | 17.3 µM (active) and 23.9 µM (active) | inactive | 3.45 µM (active) and 2.13 µM (active) |  | inactive |  | inactive | inactive | inactive | inactive | inactive | 
4 | CCCCSP(=O)(SCCCC)SCCCC | inactive | inactive | inactive |  | inactive | inactive | inactive | inactive | inactive |  |  | inactive | inactive | inactive | inactive | inactive | inactive | inactive | 
5 | C[C@]12CCC(=O)C=C1CC[C@@H]1[C@@H]2CC[C@@]2(C)[C@H]1CC[C@]2(C)O | inactive | 71.9 µM (active) and inactive | inactive |  | 44 µM (active) and inactive |  | 49.4 µM (active) and inactive | 19.7 µM (active) | inactive | 19.7 µM (active) |  | 22.1 µM (active) and inactive | inactive | 35 µM (active) | 19.7 µM (active) and 23.9 µM (active) | inactive |  |  | 
6 | CCCCCCCCCC(CC)c1ccc(S(=O)(=O)O)cc1 (centres undefined) | inactive |  | inactive | 39.3 µM (active) and inactive | inactive | inactive |  | inactive | inactive | 44.1 µM (active) | -25.5% (inactive) and -23.7% (inactive) and -24.7% (inactive) | 49 µM (active) and 16.9 µM (active) and 42 µM (active) | inactive | 54.9 µM (active) and 21.3 µM (active) and 38.9 µM (active) | 21.3 µM (active) and 38.9 µM (active) | inactive |  |  | 
7 | O=[N+]([O-])c1ccc(Nc2ccccc2)cc1 | inactive | 80 µM (active) | inactive |  | inactive | inactive | inactive | 27.8 µM (active) | inactive |  |  | inactive |  | inactive | inactive | inactive | inactive |  | -30.2% (inactive) and -27.4% (inactive)
8 | O=NN1CCOCC1 | inactive | inactive | inactive | inactive and 2.19 µM (active) | inactive | inactive | inactive | inactive and 3.47 µM (active) | inactive |  |  | inactive | inactive | inactive | inactive | inactive | inactive |  | 
9 | CCN(CC)C(=O)C(C)Oc1cccc2ccccc12 (centres undefined) | inactive |  | inactive | inactive | inactive |  | inactive | inactive | inactive |  | -27.1% (inactive) and -29.7% (inactive) | inactive |  | inactive | inactive | inactive | inactive | inactive | 
10 | O=C(O)CF | inactive | inactive | inactive |  | inactive | inactive | inactive | inactive | inactive |  |  | inactive | inactive | inactive and 19.5 µM (active) | inactive and 19.5 µM (active) | inactive | inactive | inactive | 
